High-throughput results as filed in PubChem.
CYP2C19 act – human CYP2C19 activators, primary screen, biochemical, luminescence; AID 1025, 2008; Cytochrome P450 2C19 (Homo sapiens), P33261; 96,000 tested, under 10 active; activation factor at 5 µM; recombinant CYP2C19, luciferin-H EGE luminescence; hits give high values; 0 = fully inhibited enzyme, 1 = untreated enzyme;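 active means activation factor of at least 2 at 5 µM in the primary screen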;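 further: 0 = wells with 2.5 mM tranylcypromine and 1 = vehicle-only wells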
Target sequence (P33261 whole entry, looked up): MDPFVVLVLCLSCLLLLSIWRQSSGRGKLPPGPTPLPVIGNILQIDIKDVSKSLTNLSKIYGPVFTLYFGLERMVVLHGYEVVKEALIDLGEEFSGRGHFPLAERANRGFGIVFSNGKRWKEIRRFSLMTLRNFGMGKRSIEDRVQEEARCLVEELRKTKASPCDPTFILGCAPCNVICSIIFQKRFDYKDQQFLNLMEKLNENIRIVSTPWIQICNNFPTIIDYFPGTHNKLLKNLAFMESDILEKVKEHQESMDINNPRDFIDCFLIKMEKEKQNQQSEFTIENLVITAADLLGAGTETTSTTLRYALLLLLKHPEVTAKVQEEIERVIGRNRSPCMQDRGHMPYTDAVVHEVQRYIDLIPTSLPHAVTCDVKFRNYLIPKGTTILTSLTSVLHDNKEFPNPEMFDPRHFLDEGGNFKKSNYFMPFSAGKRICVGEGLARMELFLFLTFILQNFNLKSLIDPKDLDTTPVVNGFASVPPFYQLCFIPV
sEH activator – soluble epoxide hydrolase activators, primary screen, biochemical, human sEH; Bifunctional epoxide hydrolase 2 (Homo sapiens), P34913; purified human sEH enzymatic activity, activator screen; activation, % at 2 µM; 91,000 compounds, 0.04% hits; in the data active means activation above about 37%
CYP2C9 act – human CYP2C9 activators, primary screen, biochemical, luminescence | recombinant CYP2C9, luciferin-H conversion; hits give high values; factor 1 = untreated enzyme, 0 = blocked | Cytochrome P450 2C9 (Homo sapiens), P11712 | 96,000 compounds, 1.4% hits | AID 1024, 2008 | activation factor at 5 µM;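 active means activation factor of 2 or more for CYP2C9 at a 5 µM dose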;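 further: 0 = sulfaphenazole-blocked wells and 1 = vehicle-only wells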
CYP2C9 inh – blockers of cytochrome P450 2C9 activity – biochemical, luminescence, ADME assay, primary screen; P11712; CYP2C9 Supersomes, luciferin-H conversion; inhibition, % at 5 µM; 96,000 compounds, 20% hits; AID 777, 2007;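 active means blocking of liver enzyme CYP2C9 beyond about 50% at 5 µM, limit read from the data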
CYP2C19 inh – blockers of cytochrome P450 2C19 activity – biochemical, luminescence, ADME assay, primary screen | inhibition, % at 5 µM | P33261 | 96,000 compounds, 21% hits | CYP2C19 Supersomes, luciferin-H EGE luminescence, 30 min;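 active means CYP2C19 inhibition above a set limit at 5 µM in the primary screen, cut at about 50% in these data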;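 further: plate controls were negative control wells for no effect and 2.5 mM tranylcypromine positive control for full effect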
sEH inh – soluble epoxide hydrolase inhibitors, primary screen, biochemical, human sEH. Bifunctional epoxide hydrolase 2 (Homo sapiens), P34913. 91,000 compounds, 0.34% hits. inhibition, % at 2 µM. recombinant human sEH enzymatic activity assay. AID 707, 2007; in the data active means inhibition above about 80%
Active calls of the source: *; . = no result given. Hits are enriched below; roughly 27% of the tested compounds scored in any of these assays.

SMILES	CYP2C19 act	sEH activator	CYP2C9 act	CYP2C9 inh	CYP2C19 inh	sEH inh
COc1ccc(NS(=O)(=O)Cc2ccccc2)cc1OC	0.6	4	1.3	-28	36	-2
O=C(O)c1ccc(CNCc2cccc(Cl)c2Cl)cc1	0.9	12	1.1	-8	9	-10
CN1CCN(C(=O)CN(c2cc(C(F)(F)F)ccc2Cl)S(C)(=O)=O)CC1	0.7	-16	1	0	28	14
O=C(COC(=O)c1cc(S(=O)(=O)N2CCCCC2)ccc1N1CCOCC1)NC1CCCCC1	0.7	1	0.6	44	32	-1
COc1ccc(CC(=O)NCc2ccccc2)cc1S(=O)(=O)N1CCOCC1	1	6	0.9	5	0	-3
Cc1ccc(S(=O)(=O)N2CCC(C(=O)NCCCOC(C)C)CC2)cc1	1	10	1.3	-25	0	-11
CCOc1ccc(-c2csc(C3COc4ccccc4O3)n2)cc1 (stereo unspecified)	.	8	.	.	.	-5
CCOc1ccccc1NC(=O)C(=O)NCC1CCCN1CC (stereo unspecified)	1	2	1	1	-1	0
Cc1ccc(Cn2nc(C)c(NC(=O)c3cc(-c4ccc5c(c4)OCO5)on3)c2C)cc1	0.8	14	0.5	53*	24	-13
CC(=O)c1c(C)[nH]c(C(=O)NCc2cccs2)c1C	0.9	-14	0.9	13	8	16
O=C(CN(C(=O)CNC(=O)c1ccco1)c1ccc(Cl)c(Cl)c1)NC1CCCCC1	0.1	-15	0.1	89*	86*	16
CCCNC(=O)NC(=O)CSc1nnc(C)n1N	1.1	15	1.2	-24	-9	-16
CCn1c(-c2ccccc2Cl)nn(CC(=O)Nc2ccc(OC)cc2)c1=S	0.4	-2	0.4	60*	56*	5
S=C(c1ccc(-c2ccc(Cl)c(Cl)c2)o1)N1CCOCC1	0.1	.	0.1	89*	88*	.
O=C(Nc1cccc2ccccc12)/C(=C/c1ccc([N+](=O)[O-])cc1)NC(=O)c1ccccc1	0.5	3	0.9	12	46	-5
O=C(NCc1ccccc1)c1n[nH]nc1-c1ccccc1O	0.3	.	0.5	52*	73*	.
CC1=CC(C)(C)N(C(=O)CSc2nnc(N)s2)c2c(C)cc(C)cc21	0.4	-2	0.5	50*	60*	2
CCC(Oc1ccccc1)C(=O)N1CC(C)CC(C)C1 (stereo unspecified)	0.5	9	0.9	12	51*	-5
CSC1=NCCN1C(=O)Cc1ccc(Cl)cc1	0.4	-13	0.7	27	57*	12
COc1cc(OC)cc(-c2nc(N)n[nH]2)c1	0.5	-1	0.9	13	52*	4
COC(=O)C(C)N(C(=O)c1cccc(Cl)c1)c1c(C)cccc1C (stereo unspecified)	0.3	6	0.4	62*	72*	-10
Cc1cc(C)c2cc(CN(Cc3ccc4c(c3)OCO4)Cc3nnnn3Cc3ccco3)c(=O)[nH]c2c1	0.3	-9	0.2	80*	67*	7
CS(=O)(=O)N(CC(=O)NCc1ccccc1Cl)Cc1ccccc1	.	33	.	.	.	-33
O=C(COC(=O)CCC(=O)c1cccs1)Nc1cccc(S(=O)(=O)N2CCOCC2)c1	0.4	-6	0.7	30	64*	9
NC(=O)CSc1nnc(C2CC2)n1Cc1ccccc1	1	8	1	4	-5	-12
SMILES	CYP2C19 act	sEH activator	CYP2C9 act	CYP2C9 inh	CYP2C19 inh	sEH inh
NC(=S)NNc1cc(Cl)cc(Cl)c1	0.8	-7	0.7	31	20	5
CCOC(=O)c1c(C)c(C(=O)NCCN2CCOCC2)c(C)n1C	.	-9	.	.	.	9
Cc1ccc(N=Cc2sc(O)c3ccccc23)c(C)c1	0.6	-2	0.4	63*	41	4
O=C(NCc1ccncc1)C(F)(F)C(F)(F)C(=O)NCc1ccncc1	0.5	4	0.1	93*	46	-4
C/C(CC1CC(COCC(C)C)OC1=O)=N\Nc1nc(-c2ccccc2)cs1 (stereo unspecified)	0.1	10	0.3	72*	89*	-8
O=C(CSc1nc(-c2ccccc2)cc(=O)[nH]1)N1CCc2ccccc21	0.9	-2	0.3	69*	11	4
Cc1cc(C)cc(N(CC(=O)NC2CCCCC2)C(=O)c2ccc(C)s2)c1	0.7	-4	1.1	-5	26	7
Cc1ccc2cc(C#N)c(SCC(=O)Nc3ccc4sc(C)nc4c3)nc2c1	0.9	-26	0.8	15	8	26
COc1ccc(S(=O)(=O)N2CCN(Cc3ccccc3)CC2)cc1	0.1	9	1.1	-11	89*	-7
CCOc1cc(NC(=O)c2ccco2)c(OCC)cc1NC(=O)CCc1ccc(OC)cc1	1.1	.	1.1	-10	-11	.
COC(=O)C(NC(C)=O)(Nc1ccccn1)C(F)(F)F (stereo unspecified)	0.9	-9	0.5	50*	12	9
O=C(CCCC(=O)N(CC(=O)NC1CCCC1)Cc1ccc(F)cc1)Nc1ccccn1	0.6	.	0.5	52*	44	.
COc1ccc(-c2ccnc(SCC(=O)Nc3ccccn3)n2)cc1	.	7	.	.	.	-7
CCOC(=O)c1c(NC(=O)c2cccs2)sc2c1CCCC2	1	-3	1	0	3	2
Cc1ccccc1SCC(=O)Nc1cccc(C#N)c1	0.5	-7	1.9	-94	45	9
CC(Sc1nc(-c2ccccc2)cc(C(F)(F)F)n1)C(=O)N1CCC(C(N)=O)CC1 (stereo unspecified)	.	12	.	.	.	-14
CCc1nnc(NC(=O)C2CCCN2S(=O)(=O)c2ccc(C)cc2)s1 (stereo unspecified)	0.8	0	0.4	65*	23	-2
CCOC(=O)N1CCN(C(=O)c2cc(C)no2)CC1	0.3	11	1.1	-6	71*	-6
N#CC1(Cc2ccccc2)c2ccccc2C=CN1C(=O)c1ccccc1 (stereo unspecified)	0.1	0	0.3	72*	93*	-1
CCOc1cc(N2CCOCC2)c(OCC)cc1NC(=O)COC(=O)CCc1c[nH]c2ccccc12	1	14	0.9	6	4	-13
CC(=O)Nc1cc(C(C)(C)C)c(O)c(C(C)(C)C)c1	0.8	5	0.1	88*	22	-6
Cc1ccc2ccc(S(=O)(=O)n3nc(C)cc3C)cc2c1	0.4	0	1.2	-16	61*	0
Cc1ccnc(Sc2nc3c(c(=O)[nH]c(=O)n3C)n2CCCc2ccccc2)n1	0.7	.	0.6	40	26	.
COc1cccc(C2=CC(c3cccc(OC)c3OC(F)F)n3nnnc3N2)c1 (stereo unspecified)	0.6	-11	1.1	-7	42	13
C=CCn1c(C)cc(C(=O)CSc2nnc(-c3cccc(S(=O)(=O)N(CC)CC)c3)o2)c1C	0.1	-10	0.1	89*	87*	8
